{"source": "paper PMC4336329", "about": "(PLoS ONE, 2015)", "note": "Hit rate of the full screen: of about 310,000 compounds, about 14,000 (4.5%) showed an effect of 50% or more. Effects have a minus sign here. This excerpt belongs to a sample that is enriched for strong results.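 Note: peak tail current of the secondary pulse compared with the same well before compound.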"}
{"molecular_target": "human ether-à-go-go-related gene (hERG) potassium channel (human, UniProt Q12809)", "sequence (Q12809 whole entry, looked up)": "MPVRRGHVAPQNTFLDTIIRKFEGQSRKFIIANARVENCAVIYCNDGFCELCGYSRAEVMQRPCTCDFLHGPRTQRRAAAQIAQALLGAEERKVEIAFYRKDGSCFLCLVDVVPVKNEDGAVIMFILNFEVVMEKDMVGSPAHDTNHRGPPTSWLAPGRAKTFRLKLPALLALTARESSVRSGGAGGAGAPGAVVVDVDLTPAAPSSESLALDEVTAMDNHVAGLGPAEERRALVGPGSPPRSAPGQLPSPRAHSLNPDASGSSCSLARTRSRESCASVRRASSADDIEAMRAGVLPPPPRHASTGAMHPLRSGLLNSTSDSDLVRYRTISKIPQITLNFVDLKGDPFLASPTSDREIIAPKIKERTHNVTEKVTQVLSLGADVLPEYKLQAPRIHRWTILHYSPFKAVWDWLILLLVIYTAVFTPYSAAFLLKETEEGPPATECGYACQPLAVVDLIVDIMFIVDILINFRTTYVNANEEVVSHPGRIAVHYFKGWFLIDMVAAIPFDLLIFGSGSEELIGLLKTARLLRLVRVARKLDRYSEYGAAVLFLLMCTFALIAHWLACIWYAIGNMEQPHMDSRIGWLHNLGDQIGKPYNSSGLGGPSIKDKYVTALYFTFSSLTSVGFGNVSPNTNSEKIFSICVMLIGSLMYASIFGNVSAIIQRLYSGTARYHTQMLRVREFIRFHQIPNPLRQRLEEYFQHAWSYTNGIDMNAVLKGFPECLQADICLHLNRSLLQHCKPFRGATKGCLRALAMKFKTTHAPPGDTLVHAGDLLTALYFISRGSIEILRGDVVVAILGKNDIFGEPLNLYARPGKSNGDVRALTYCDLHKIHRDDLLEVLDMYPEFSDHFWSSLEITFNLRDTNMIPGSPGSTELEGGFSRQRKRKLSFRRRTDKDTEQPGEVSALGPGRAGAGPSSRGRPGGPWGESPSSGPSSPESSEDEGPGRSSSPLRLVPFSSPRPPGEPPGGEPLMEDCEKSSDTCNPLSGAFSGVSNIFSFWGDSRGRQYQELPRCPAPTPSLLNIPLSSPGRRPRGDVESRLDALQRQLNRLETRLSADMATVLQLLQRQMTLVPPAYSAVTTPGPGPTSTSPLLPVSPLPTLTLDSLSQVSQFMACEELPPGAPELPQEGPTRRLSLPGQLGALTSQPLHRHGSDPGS", "assay": "primary screen, population patch clamp on CHO cells stably expressing hERG; higher = less effect of the substance", "units": {"hERG current change (%, negative = inhibition) at 10uM": "%"}}
{"smiles": "O=C1N/C(=C/c2ccc(N3CCOCC3)cc2)C(=O)N1Cc1ccc(F)cc1", "hERG current change (%, negative = inhibition) at 10uM": 22.1}
{"smiles": "CC1(C)Cc2c(cnn2-c2ccc(F)cc2)C(NC(=O)C2=NNC(=O)CC2)C1", "note": "(centres unmarked)", "hERG current change (%, negative = inhibition) at 10uM": -68.4}
{"smiles": "COc1ccc(NC(=O)CN(C)C(=O)c2cn(-c3ccccc3)nc2-c2ccc(Cl)cc2)cc1", "hERG current change (%, negative = inhibition) at 10uM": 12.1}
{"smiles": "COc1ccc(OCC(=O)N2CCN(c3nnc(-c4ccccc4)c4ccccc34)CC2)cc1", "hERG current change (%, negative = inhibition) at 10uM": -64.4}
{"smiles": "CCCC(=O)Nc1ccc(Oc2ccc(NC(=O)CCC)cc2)cc1", "hERG current change (%, negative = inhibition) at 10uM": 2.76}
{"smiles": "Cc1ccc2oc(C(=O)NCC(c3ccco3)N(C)C)c(C)c2c1", "note": "(centres unmarked)", "hERG current change (%, negative = inhibition) at 10uM": -8.52}
{"smiles": "CC(C)C[C@H](NC(=O)[C@H](Cc1ccccc1)n1c(=O)[nH]c2ccccc2c1=O)C(=O)N1CCC[C@H]1C(=O)O", "hERG current change (%, negative = inhibition) at 10uM": 6.16}
{"smiles": "COc1ccc(S(=O)(=O)N[C@@H](Cc2ccccc2)C(=O)N2CC[C@@]3(O)CCCC[C@H]3C2)cc1", "hERG current change (%, negative = inhibition) at 10uM": -14.9}
{"smiles": "CC1CCN(CCCNC(=O)c2cc3sccc3n2C)CC1", "hERG current change (%, negative = inhibition) at 10uM": -57.3}
{"smiles": "COc1ccc(C(=O)N2CCN(c3nc(C4CC4)nc4sc(C)c(C)c34)CC2)cc1.Cl", "hERG current change (%, negative = inhibition) at 10uM": -23.8}
{"smiles": "CCOc1ccc(NC(C(=O)Nc2cccc(C(C)=O)c2)c2ccccc2)cc1", "note": "(centres unmarked)", "hERG current change (%, negative = inhibition) at 10uM": -49.7}
{"smiles": "Cc1cc(NCCCN2CCOCC2)n2c(nc3ccccc32)c1C#N", "hERG current change (%, negative = inhibition) at 10uM": -23.3}
{"smiles": "CC(=O)Nc1ccc(N(C(=O)Cc2cccs2)C(C(=O)NC2CCCC2)c2ccncc2)cc1", "note": "(centres unmarked)", "hERG current change (%, negative = inhibition) at 10uM": 9.17}
{"smiles": "C1CCCCC1.OCCN1CCN(C2Cc3cc(Cl)ccc3Sc3ccc(Cl)cc32)CC1", "note": "(centres unmarked)", "hERG current change (%, negative = inhibition) at 10uM": 9.86}
{"smiles": "O=C(NCc1ccc(Cl)cc1)C1CCC(CNc2c(N3CCOCC3)c(=O)c2=O)CC1", "note": "(centres unmarked)", "hERG current change (%, negative = inhibition) at 10uM": 14.9}
{"smiles": "CS(=O)(=O)N1Cc2ccccc2CC1C(=O)OCC(=O)Nc1ccc2ccccc2c1", "note": "(centres unmarked)", "hERG current change (%, negative = inhibition) at 10uM": 7.36}
{"smiles": "CCCCc1nc2ccccc2n1Cc1nnc2n1-c1ccccc1SC2", "hERG current change (%, negative = inhibition) at 10uM": -63}
{"smiles": "O=C(NCCCN1CCCC1=O)C1CCN(S(=O)(=O)c2cccc(Cl)c2Cl)CC1", "hERG current change (%, negative = inhibition) at 10uM": -18.7}
{"smiles": "Cc1ccc(C(=O)NCCc2nnc3ccc(SCC(=O)N4CCCCC4)nn23)cc1", "hERG current change (%, negative = inhibition) at 10uM": 4.02}
{"smiles": "COc1ccc(S(=O)(=O)N2CCCC(C(=O)N3CCOCC3)C2)cc1Cl", "note": "(centres unmarked)", "hERG current change (%, negative = inhibition) at 10uM": -14}
{"smiles": "OC1(c2ccc(Cl)cc2)CCN(Cc2c[nH]c3ccccc23)CC1", "hERG current change (%, negative = inhibition) at 10uM": -63.7}
{"smiles": "CC(C)(C)c1nc2ccc([N+](=O)[O-])cc2[nH]1", "hERG current change (%, negative = inhibition) at 10uM": -77.7}
{"smiles": "COc1ccc(OCC(Cn2cnc3ccccc32)OC(C)=O)cc1.Cl", "note": "(centres unmarked)", "hERG current change (%, negative = inhibition) at 10uM": -26}
{"smiles": "CCn1cc(CN2CCC(n3nccc3NC(=O)Cc3ccccc3)CC2)cn1", "hERG current change (%, negative = inhibition) at 10uM": 7.27}
{"smiles": "COc1ccccc1OCc1cc(C(=O)N2CCN(C)C(c3ccccc3)C2)no1", "note": "(centres unmarked)", "hERG current change (%, negative = inhibition) at 10uM": -61.1}
{"smiles": "CCN(C(=O)CSc1nc2ccc([N+](=O)[O-])cc2s1)C1CCS(=O)(=O)C1", "note": "(centres unmarked)", "hERG current change (%, negative = inhibition) at 10uM": -61.8}
{"smiles": "C[C@@H](CO)NC(=O)c1ccc2c3n(nc2c1)-c1ccc(Cl)cc1CO3", "hERG current change (%, negative = inhibition) at 10uM": -1.96}
{"smiles": "O=C(C[n+]1cc(-c2ccc(Cl)cc2)n2c1CCC2)Nc1nc(-c2ccccc2)cs1.[Cl-]", "hERG current change (%, negative = inhibition) at 10uM": -0.843}
{"smiles": "CCOC(=O)c1sc(S(C)(=O)=O)c2c1CCc1conc1-2", "hERG current change (%, negative = inhibition) at 10uM": 8.59}
{"smiles": "CN(C)C1(CNC(=O)C2CCN(S(=O)(=O)c3ccccc3C(F)(F)F)CC2)CCCCC1", "hERG current change (%, negative = inhibition) at 10uM": -29.8}
{"smiles": "COc1ccc(OC)c(NC(=O)C2CCCN(S(=O)(=O)c3ccc(-n4cnnn4)cc3)C2)c1", "note": "(centres unmarked)", "hERG current change (%, negative = inhibition) at 10uM": -12.5}
{"smiles": "COc1nnc(-c2ccc(C)c(S(=O)(=O)NCC3CCCO3)c2)c2ccccc12", "note": "(centres unmarked)", "hERG current change (%, negative = inhibition) at 10uM": -69.5}
{"smiles": "CCCCC(=O)N1CCN(c2ccc(OC)cc2[N+](=O)[O-])CC1", "hERG current change (%, negative = inhibition) at 10uM": -64.5}
{"smiles": "COC(=O)c1ccccc1NC(=S)NC(=O)COc1ccccc1Cl", "hERG current change (%, negative = inhibition) at 10uM": -4.5}
{"smiles": "CCC(C)(C)n1nnnc1C(c1cccnc1)N1CCCC(C)C1", "note": "(centres unmarked)", "hERG current change (%, negative = inhibition) at 10uM": 3.14}
{"smiles": "Cc1cccn2c(=O)c3cc(C(=O)NCCN4CCOCC4)c(=N)n(Cc4cccnc4)c3nc12", "hERG current change (%, negative = inhibition) at 10uM": -18.4}
{"smiles": "CN1CCN(C2=Nc3cc(F)ccc3Cc3ccccc32)CC1", "hERG current change (%, negative = inhibition) at 10uM": -35.7}
{"smiles": "O=C(Nc1cccc(C(=O)O)c1)/C(=C/c1ccc2c(c1)OCO2)NC(=O)c1cccc(Br)c1", "hERG current change (%, negative = inhibition) at 10uM": 7.35}
{"smiles": "COc1ccccc1N1CCN(CC(O)COCc2cccs2)CC1.Cl", "note": "(centres unmarked)", "hERG current change (%, negative = inhibition) at 10uM": -19.8}
{"smiles": "Nn1c(SCC(=O)NC(=O)Nc2ccc3c(c2)OCCO3)nnc1C1CC1", "hERG current change (%, negative = inhibition) at 10uM": 14.3}
{"smiles": "O=C(Oc1cccc(C(=S)N2CCOCC2)c1)c1ccc([N+](=O)[O-])cc1[N+](=O)[O-]", "hERG current change (%, negative = inhibition) at 10uM": -14.4}
{"smiles": "COc1ccc(-c2oc3ccc(-c4cc(OC)c(OC)c(OC)c4)cc3c2-c2ccc(OC)cc2)cc1", "hERG current change (%, negative = inhibition) at 10uM": 13.6}
{"smiles": "Clc1ccc(Nc2ccc(-n3ccnc3)nn2)cc1Cl", "hERG current change (%, negative = inhibition) at 10uM": -9.9}
{"smiles": "CCc1cc2c(CN3CCN(CC)CC3)cc(=O)oc2cc1O", "hERG current change (%, negative = inhibition) at 10uM": -8.81}
